In PubChem BioAssay (NCATS):
Inconclusive results are not listed. The source made the active and inactive calls. The call rests on the fitted dose curve; in most records, active means well fitted curve in the direction sought with a large enough effect; inconclusive means small, poorly fitted or top-dose-only effect, or another doubt; inactive means no such curve, though single readings can be large; an effect the other way counts as inactive or inconclusive.

Key:
[1] = Quantitative High-Throughput drug screen in 47 multiple myeloma cell lines against the NCATS MIPE library collection: JIM3_ECACC cell viability assay (AID 1918963; further: nearly all actives have a fitted effect of over 35% in size); settings: JIM3 myeloma viability, CellTiter-Glo ATP, 48 h; series mostly up to 45.8 µM
Outline: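 qHTS of the MIPE 4.0 collection: 500 myeloma cells/well, 48 h drug exposure at 37C in 5% CO2, then CellTiter-Glo for 5 min at room temperature before luminescence reading.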

[2] = Quantitative High-Throughput drug screen in 47 multiple myeloma cell lines against the NCATS MIPE library collection: JJN3_DSMZ cell viability assay (AID 1918966; further: nearly all actives have a fitted effect of over 50% in size); settings: JJN3 myeloma cells viability, CellTiter-Glo ATP, 48 h; series mostly up to 45.8 µM
Outline: (§1)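 CellTiter-Glo ATP luminescence gave viability after 48 h compound treatment at 37C of 500 multiple myeloma cells per well. Normalisation used DMSO-only wells as 100% and media-only wells as 0% viability; primary qHTS of approved and investigational drugs.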

[3] = Quantitative High-Throughput drug screen in 47 multiple myeloma cell lines against the NCATS MIPE library collection: KMS27_JCRB cell viability assay (AID 1918970); settings: KMS27 myeloma cells, CellTiter-Glo ATP viability, 48 h; series mostly up to 45.8 µM; further: nearly all actives have a fitted effect of over 30% in size
Outline: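 Luminescent ATP read-out (CellTiter-Glo, 5 min at room temperature) after 48 h compound exposure of 500 KMS27_JCRB cells per well; DMSO wells define full viability and media-only wells zero.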

[4] = Quantitative High-Throughput drug screen in 47 multiple myeloma cell lines against the NCATS MIPE library collection: KMS26_JCRB cell viability assay (AID 1918975); settings: KMS26 myeloma cells viability, CellTiter-Glo ATP, 48 h; series mostly up to 45.8 µM; further: nearly all actives have a fitted effect of over 45% in size
Outline: (§2)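 Myeloma cell lines, 500 cells per well, exposed to MIPE 4.0 library compounds for 48 h at 37C, 5% CO2. Viability from ATP by CellTiter-Glo luminescence; normalised to DMSO (100%) and media-only (0%) wells.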

[5] = Quantitative High-Throughput drug screen in 47 multiple myeloma cell lines against the NCATS MIPE library collection: OCIMY1_PLB cell viability assay (AID 1918979); settings: OCI-MY1 myeloma viability, CellTiter-Glo ATP, 48 h; series mostly up to 45.8 µM; further: nearly all actives have a fitted effect of over 35% in size
Outline: (§3)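 qHTS format: cells plated (500/well), pin-dosed with MIPE 4.0 compounds, kept 48 h at 37 °C. Readout was CellTiter-Glo luminescence, median RLU.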

[6] = Quantitative High-Throughput drug screen in 47 multiple myeloma cell lines against the NCATS MIPE library collection: LP1_DSMZ cell viability assay (AID 1918982); settings: LP1 myeloma viability, CellTiter-Glo ATP luminescence, 48 h; series mostly up to 45.8 µM; further: nearly all actives have a fitted effect of over 35% in size
Outline: as §3

[7] = Quantitative High-Throughput drug screen in 47 multiple myeloma cell lines against the NCATS MIPE library collection: H1112_PLB cell viability assay (AID 1918967; further: nearly all actives have a fitted effect of over 30% in size); settings: H1112 myeloma cells viability, ATP luminescence, 48 h; series mostly up to 45.8 µM
Outline: as §1

[8] = Quantitative High-Throughput drug screen in 47 multiple myeloma cell lines against the NCATS MIPE library collection: Karpas25_ECACC cell viability assay (AID 1918968; further: nearly all actives have a fitted effect of over 35% in size); settings: Karpas25 myeloma viability, CellTiter-Glo ATP, 48 h; series mostly up to 45.8 µM
Outline: as §1

[9] = Quantitative High-Throughput drug screen in 47 multiple myeloma cell lines against the NCATS MIPE library collection: KMS12BM_JCRB cell viability assay (AID 1918971); settings: KMS12BM myeloma viability, CellTiter-Glo ATP, 48 h; series mostly up to 45.8 µM; further: nearly all actives have a fitted effect of over 35% in size
Outline: as §2

[10] = Quantitative High-Throughput drug screen in 47 multiple myeloma cell lines against the NCATS MIPE library collection: KMS12PE_JCRB cell viability assay (AID 1918972); settings: KMS12PE myeloma viability, CellTiter-Glo ATP, 48 h; series mostly up to 45.8 µM; further: nearly all actives have a fitted effect of over 30% in size
Outline: (§4)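 Luminescent ATP measurement with CellTiter-Glo gives viability, scaled between DMSO-only wells (100%) and media-only wells (0%). Cells, 500 per well, faced library compounds for 48 hours at 37C.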

[11] = Quantitative High-Throughput drug screen in 47 multiple myeloma cell lines against the NCATS MIPE library collection: MMM1_PLB cell viability assay (AID 1918976); settings: MMM1 myeloma cells viability, CellTiter-Glo, 48 h; series mostly up to 45.8 µM; further: nearly all actives have a fitted effect of over 35% in size
Outline: as §3

[12] = Quantitative High-Throughput drug screen in 47 multiple myeloma cell lines against the NCATS MIPE library collection: MOLP8_DSMZ cell viability assay (AID 1918977); settings: MOLP8 myeloma viability, CellTiter-Glo ATP luminescence, 48 h; series mostly up to 45.8 µM; further: nearly all actives have a fitted effect of over 45% in size
Outline: as §3

[13] = Quantitative High-Throughput drug screen in 47 multiple myeloma cell lines against the NCATS MIPE library collection: NCIH929_DSMZ cell viability assay (AID 1918978); settings: NCI-H929 myeloma viability, CellTiter-Glo ATP, 48 h; series mostly up to 45.8 µM; further: nearly all actives have a fitted effect of over 35% in size
Outline: as §3

[14] = Quantitative High-Throughput drug screen in 47 multiple myeloma cell lines against the NCATS MIPE library collection: MM1S_ATCC cell viability assay (AID 1918980); settings: MM1S myeloma viability, CellTiter-Glo ATP luminescence, 48 h; series mostly up to 45.8 µM; further: nearly all actives have a fitted effect of over 45% in size
Outline: as §3

[15] = Quantitative High-Throughput drug screen in 47 multiple myeloma cell lines against the NCATS MIPE library collection: KMS20_JCRB cell viability assay (AID 1918973); settings: CellTiter-Glo ATP, 48 h; series mostly up to 45.8 µM; further: nearly all actives have a fitted effect of over 45% in size
Outline: as §1

[16] = Quantitative High-Throughput drug screen in 47 multiple myeloma cell lines against the NCATS MIPE library collection: MM1R_ATCC cell viability assay (AID 1918981); settings: MM1R multiple myeloma cells, CellTiter-Glo viability, 48 h; series mostly up to 45.8 µM; further: nearly all actives have a fitted effect of over 35% in size
Outline: as §3

[17] = Quantitative High-Throughput drug screen in 47 multiple myeloma cell lines against the NCATS MIPE library collection: JIM1_ECACC cell viability assay (AID 1918964); settings: JIM1 myeloma viability, CellTiter-Glo ATP luminescence, 48 h; series mostly up to 45.8 µM
Outline: as §1

[18] = Quantitative High-Throughput drug screen in 47 multiple myeloma cell lines against the NCATS MIPE library collection: INA6_PLB cell viability assay (AID 1918965; further: nearly all actives have a fitted effect of over 55% in size); settings: INA6 myeloma viability, CellTiter-Glo ATP luminescence, 48 h; series mostly up to 45.8 µM
Outline: as §4

[19] = Quantitative High-Throughput drug screen in 47 multiple myeloma cell lines against the NCATS MIPE library collection: KMS21BM_JCRB cell viability assay (AID 1918974); settings: ATP luminescence, 48 h; viability: at 45.8 µM (top of the series) unless noted
Outline: as §1
Potency means the concentration at half of the fitted maximal effect.

C=CC(=O)Nc1cccc(Oc2nc(Nc3ccc(N4CCN(C)CC4)cc3OC)ncc2Cl)c1
active: Potency [1] 118 nM | Potency [2] 20.9 µM | Potency [3] 37.2 µM | Potency [4] 26.4 µM | Potency [5] 20.9 µM | Potency [6] 20.9 µM

COc1cc2nccc(Oc3ccc(NC(=O)C4(C(=O)Nc5ccc(F)cc5)CC4)cc3)c2cc1OC
active: Potency [1] 14800 nM | Potency [2] 1.66 µM | Potency [7] 11.8 µM | Potency [8] 5.26 µM | Potency [3] 4.69 µM | Potency [9] 11.8 µM | Potency [10] 7.43 µM | Potency [4] 23.5 µM | Potency [11] 2.35 µM | Potency [12] 14.8 µM | Potency [13] 16.6 µM | Potency [5] 26.4 µM | Potency [14] 0.59 µM | Potency [6] 20.9 µM

C[C@]12CC[C@H](O)CC1=CCC1C2CC[C@]2(C)C(n3cnc4ccccc43)=CCC12 (stereo partly drawn)
inactive: Potency [1] | Potency [7] | Potency [8] | Potency [3] | Potency [10] | Potency [15] | Potency [5] | Potency [14]

C[C@@H](Oc1cc(-n2cnc3ccc(CN4CCN(C)CC4)cc32)sc1C(N)=O)c1ccccc1C(F)(F)F
active: Potency [1] 37.2 nM | Potency [2] 18.7 µM | Potency [9] 0.0469 µM | Potency [4] 5.26 µM | Potency [11] 16.6 µM | Potency [13] 20.9 µM | Potency [14] 2.35 µM

CC=CC1=C(C(=O)O)N2C(=O)[C@H](NC(=O)[C@H](N)c3ccc(O)cc3)[C@@H]2SC1
active: Potency [15] 26.4 µM | Potency [14] 14.8 µM
inactive: Potency [2] | Potency [9] | Potency [10] | Potency [12] | Potency [16]

CN(C)CC(C)(C)CNc1nn2c(-c3ccccc3)nnc2cc1C1CCC1
inactive: Potency [5] | Potency [6]
active: Potency [17] 2.09 µM | Potency [18] 2.96 µM | Potency [8] 16.6 µM | Potency [3] 1.18 µM | Potency [14] 0.166 µM

CS(=O)(=O)c1ccc(-c2cnc(N)c(C(=O)Nc3ccccc3)n2)cc1
inactive: Potency [2] | Potency [15] | Potency [13] | Potency [5] | Potency [6]
active: Potency [7] 4.18 µM | Potency [14] 9.35 µM | Potency [16] 5.26 µM

Cc1ccc2nc(NC(=O)CSc3nc4c(c(=O)n3-c3ccccc3)SCC4)sc2c1
active: Potency [18] 8.33 µM | Potency [7] 11.8 µM | Potency [8] 5.26 µM | Potency [9] 9.35 µM | Potency [19] 11.8 µM | Potency [4] 23.5 µM | Potency [14] 13.2 µM | Potency [16] 16.6 µM | Potency [6] 8.33 µM

CCOC(=O)C1=C(C)NC2=C(C(=O)CC(C)(C)C2)C1c1ccc(-c2ccccc2)cc1 (stereo not drawn)
active: Potency [18] 26.4 µM | Potency [2] 18.7 µM | Potency [8] 20.9 µM | Potency [4] 16.6 µM | Potency [11] 23.5 µM | Potency [12] 16.6 µM | Potency [13] 20.9 µM | Potency [14] 23.5 µM

Nc1nc(-c2nn(Cc3ccccc3F)c3ncccc23)nc(N)c1N1CCOCC1
inactive: Potency [17] | Potency [2] | Potency [7] | Potency [9] | Potency [4] | Potency [12] | Potency [5] | Potency [14]

O=C1CCC[C@@H]2[C@H]3CCC[N+]4([O-])CCC[C@@H](CN12)[C@@H]34 (stereo partly drawn)
active: viability [19] 154%
inactive: Potency [18] | Potency [13] | Potency [5] | Potency [6]

Cc1cn2cc(C(=O)N(C)CCO)cc(N[C@@H]3CCOc4cccc(C)c43)c2n1
inactive: Potency [1] | Potency [3] | Potency [10] | Potency [15] | Potency [13] | Potency [5] | Potency [16] | Potency [6]

Nc1ccn([C@@H]2CS[C@H](CO)O2)c(=O)n1
inactive: Potency [1] | Potency [9] | Potency [10] | Potency [12] | Potency [16]
active: Potency [8] 24.1 µM | Potency [15] 10.8 µM | viability [19] 155% [at 92.2 µM] | Potency [13] 38.2 µM

COc1cccc(Nc2c(C(N)=O)cnc3c(C)cc(S(=O)(=O)c4cccc(C(=O)N(C)C)c4)cc23)c1
active: Potency [10] 12.9 µM
inactive: Potency [1] | Potency [9] | Potency [13]

CN[C@H]1CCc2cc(OC)c(OC)c(OC)c2-c2ccc(OC)c(=O)cc21
inactive: Potency [17]
active: Potency [18] 0.001 µM | Potency [2] 0.0187 µM | Potency [9] 0.0017 µM | Potency [4] 0.0148 µM | Potency [11] 0.0105 µM | Potency [12] 0.0235 µM | Potency [13] 0.0235 µM | Potency [16] 0.0066 µM | Potency [6] 0.0015 µM
